A selection: hits, their analogues and other compounds. The true share with any hit is near 2.6%.
Exocytosis inh – LAMP-1 surface exposure blockers, TALL-104 cells – cell-based, flow cytometry, MLPCN library, primary screen; TALL-104 LAMP-1 surface exposure; cells stimulated with thapsigargin and PMA; inhibition, % at 10 µM; hit rate 0.66% among 360,000; AID 651702, 2012;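 active means inhibition above about 55%, limit read from the data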
PfM18AAP inh – PfM18AAP inhibitors, malaria aminopeptidase, primary screen, biochemical, QFRET, recombinant enzyme; M18 aspartyl aminopeptidase (Plasmodium falciparum 3D7); H-Glu-NHMec fluorogenic cleavage; inhibition, % at 7.35 µM; hit rate 1.2% among 290,000; AID 1822, 2009;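 active means inhibition above the campaign mean inhibition over all tested compounds plus 3 SD, cut at about 28% in these data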;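 further: 0% = plate median of test compound wells and 100% = 2 mM ZnCl2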
Rce1 inhib – yeast Rce1p protease inhibitors, primary screen, biochemical, fluorescence, cell-free homogeneous | CAAX prenyl protease 2 (Saccharomyces cerevisiae (strain ATCC 204508 / S288c)), Q03530 | yeast membranes, quenched prenylated peptide cleavage fluorescence | calls only | hit rate 0.27% among 290,000;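 active means fall in fluorescence gain of 50% or more versus controls, with final raw signal at or below 3038400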;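 further: plate controls were neutral control wells for no effect and wells lacking membranes for full effect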
Target sequence (Q03530 whole entry, looked up): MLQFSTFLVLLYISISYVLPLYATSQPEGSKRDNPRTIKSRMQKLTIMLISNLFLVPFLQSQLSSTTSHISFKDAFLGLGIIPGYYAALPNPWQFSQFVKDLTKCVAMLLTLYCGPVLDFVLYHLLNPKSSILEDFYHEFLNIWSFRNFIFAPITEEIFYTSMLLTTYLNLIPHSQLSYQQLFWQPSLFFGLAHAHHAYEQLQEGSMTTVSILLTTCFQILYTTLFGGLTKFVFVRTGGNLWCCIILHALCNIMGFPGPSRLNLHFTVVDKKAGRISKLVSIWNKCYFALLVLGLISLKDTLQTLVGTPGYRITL
ABHD5-PLIN5 inh – ABHD5-PLIN5 interaction inhibitors, primary screen, cell lysate, split luciferase complementation, luminescence; Perilipin-5 (Homo sapiens) + 1-acylglycerol-3-phosphate O-acyltransferase ABHD5 (Homo …; Split G. princeps luciferase complementation, 4 h; inhibition, % at 4 µM; hit rate 0.78% among 360,000; AID 602281, 2012;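 active means inhibition above the mean inhibition across every tested compound plus 3 SD, cut at about 22% in these data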;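 further: 0% = DMSO only wells and the 100% control is not disclosed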
Platelet DG rel – inhibitors of platelet dense granule secretion, primary screen, cell-based, MLPCN, human platelets; human platelet-rich plasma, SFLLRN dense granule ATP release, luminescence; inhibition, %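 (compounds screened at 7.5 µM in platelet-rich plasma)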; hit rate 0.22% among 300,000;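 active means mean replicate score, as percent of positive control, at or above 50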
An asterisk follows results filed as active; i = inactive; / = no result shown; + = active, no number.

SMILES	Exocytosis inh	PfM18AAP inh	Rce1 inhib	ABHD5-PLIN5 inh	Platelet DG rel
CN1CCN(C(=S)NC(=O)c2ccccc2Cl)CC1	12.9	5.1	+	1.1	-8.1
CN1CCN(c2ccc(NC(=O)c3ccc(-c4ccc(Br)cc4)o3)cc2)CC1	75.8*	1.0	i	13.7	-0.3
Cc1cc(NC(=O)c2ccccc2F)on1	-2.9	-6.4	i	3.9	-4.2
CCC(=O)Nc1ccc2c(c1)C(=O)c1ccccc1C2=O	-1.0	-0.8	i	2.2	1.3
Cc1cc2nc(-c3cccc(Br)c3)c(Cc3ccsc3)n2c(C)c1Br	14.3	/	/	-0.4	/
Cc1cccc(C)c1NC(=O)C(c1ccc(-c2ccccc2)cc1)n1c(=O)c(-c2cc3ccccc3[nH]2)nc2ccccc21 (configuration not stated)	4.2	/	/	-2.7	/
Cc1cc2ccccc2nc1SCC(=O)N1c2ccccc2CC1C (configuration not stated)	-0.5	7.7	i	-3.7	67.4*
C[C@@H]1CN([C@H](C)CO)C(=O)c2cc(NC(=O)Nc3ccc(C(F)(F)F)cc3)ccc2O[C@H]1CN(C)S(=O)(=O)c1ccc(Cl)cc1	3.7	/	/	0.5	/
O=C(N/N=C/c1cccc(O)c1)c1cc(-c2ccccc2)nc2ccccc12	8.8	2.6	i	-4.5	1.8
CCN1C(=O)[C@@H]2[C@@H](c3ccc(-c4ccc(Cl)c(Cl)c4)cc3)N3CCC[C@@]3(C(=O)OC)[C@@H]2C1=O	-2.1	/	/	7.1	/
COc1ccc(C2=CC(=O)CCC2)cc1	93.6*	/	i	-0.2	-2.5
CN1C(=O)c2ccccc2N(C)C1c1ccccc1Cl (configuration not stated)	4.7	3.7	+	-1.3	-5.9
COc1cc(/C=C/C(=O)O)cc(OC)c1O	3.1	/	i	-6.8	-1.3
C=C(C)COc1ccc(-c2n[nH]c(C)c2Oc2ccccc2OC)c(O)c1	74.5*	-4.8	i	-11.0	-4.6
Nc1ccccc1C=C1Cc2ccccc2C1=O	5.2	/	/	11.1	/
CCOC(=O)C1CCCN(S(=O)(=O)c2cc3[nH]c(=O)c(=O)[nH]c3cc2C)C1 (configuration not stated)	-4.1	17.5	+	-7.5	3.4
Cc1ccc(C(=O)c2c3ccc(C(F)(F)F)cc3[n+]([O-])n2CCC(N)=O)cc1	0.0	1.2	i	-7.3	-0.9
Oc1ccc(/C=N/NC(=S)Nc2cccnc2)cc1O	1.2	60.2*	i	-2.1	17.1
COc1cc(/C=N/NC(=O)c2cccnc2)ccc1OC(=O)c1ccco1	2.8	-11.6	i	-16.9	-7.8
CCSC1(SCC)N=C(N)C2(C#N)C(c3ccc(F)cc3)C12C#N (configuration not stated)	68.6*	-7.9	i	14.5	-12.8
CCCC[C@@H]1Cc2[nH][nH]c(=O)c2[C@@H](c2ccc(Cl)cc2)O1	-3.0	/	/	22.6*	/
COc1ccccc1C(CNC(=O)CN1C(=O)NC(C)(c2ccc3ccccc3c2)C1=O)N1CCCC1 (configuration not stated)	-0.7	/	/	-7.5	/
COc1ccc(C(=O)/C=C/c2ccc(N3CCCCC3)c([N+](=O)[O-])c2)cc1	-15.7	-1.4	i	16.8	-16.9
CSc1nc(SCCO)c2sc3nc(-c4ccco4)c4c(c3c2n1)CC(C)(C)OC4	3.0	-1.1	i	15.8	1.8
COc1ccc(CCN2C(=O)c3[nH]nc(-c4ccccc4O)c3C2c2cccc(Cl)c2)cc1 (configuration not stated)	62.3*	-4.2	i	-3.8	-2.3
SMILES	Exocytosis inh	PfM18AAP inh	Rce1 inhib	ABHD5-PLIN5 inh	Platelet DG rel
O=C(NCCCN1CCOCC1)C1(c2ccccc2)CCCC1	-4.5	6.4	i	0.8	70.3*
CCC(=O)N1CCN(c2ccccc2NC(=O)c2cccs2)CC1	2.1	4.2	i	-3.1	-3.7
Cc1cccc(C)c1-n1c(C)cc(/C=N/NC(=O)CSc2ncccn2)c1C	0.1	-3.0	i	0.0	-13.7
O=C1/C(=C\c2ccc(O)c(O)c2)SC(=S)N1Cc1ccccc1	3.7	47.6*	i	12.6	-11.0
Cc1cc(C)nc(Nc2nc3ccccc3s2)n1	-2.3	2.2	i	1.8	6.6
COC(=O)c1cc(N=CC2=C(O)CC(C)(C)CC2=O)cc(C(=O)OC)c1	-0.2	29.6*	i	9.3	4.4

Screening results deposited in PubChem by several laboratories.
